Assay results taken from PubChem BioAssay (NCI).
About 79,000 compounds went through this panel and 15% of them were active in at least one assay; those are over-represented in the sample as a whole. The source made the active and inactive calls. Cut-off read from the data, not from the text of the source: active = growth inhibition above about 70%; inactive = the rest.

Test: NCI Yeast Anticancer Drug Screen. Data for the wt1 strain (AID 149);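 note: 0% = growth of vehicle-treated wt1 cultures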
Conditions: S. cerevisiae wt1 strain (SPY 50644) growth inhibition, hits give high values
Experimental: Growth inhibition of yeast strains with defined genetic alterations is measured as a screen for potential anti-cancer activity. Selected strains with alterations in DNA damage repair or cell cycle control were exposed to compounds and growth inhibition was measured relative to vehicle treated controls. The strain used in this assay is wt1

Measured: growth inhibition

Nc1c([N+](=O)[O-])cc2c3c(cccc13)CC2
inactive: at 1.2 µM 6% | at 3.7 µM 12% | at 11.0 µM 24% | at 33.0 µM 25% | at 100.0 µM 24%

O=C(N/N=C/c1ccc2c(c1)CCC2)c1ccccc1[N+](=O)[O-]
inactive: at 1.2 µM -17% | at 3.7 µM -7% | at 11.0 µM -21% | at 33.0 µM -16%
active: at 100.0 µM 96%

COc1ccc(C(=O)OCCc2ccccc2)cc1
inactive: at 1.2 µM -2% | at 3.7 µM -5% | at 11.0 µM -5% | at 33.0 µM -7% | at 100.0 µM -8%

COc1ccc(/C=C2\S/C(=N/Nc3nc(-c4ccccc4)cs3)NC2=O)cc1OC
active: at 3.7 µM 90% | at 11.0 µM 97% | at 33.0 µM 96% | at 100.0 µM 95%
inactive: at 1.2 µM 50%

CCC(C)/C(C)=N/NC(N)=O (stereo not given)
inactive: at 1.2 µM 0% | at 3.7 µM 2% | at 11.0 µM 3% | at 33.0 µM 3% | at 100.0 µM 1%

O=Cc1ccccc1B(O)O
active: at 33.0 µM 99% | at 100.0 µM 99%
inactive: at 1.2 µM -3% | at 3.7 µM -1% | at 11.0 µM 66%

O=C(O)[C@H]1[C@@H](C2CCCCC2)O[C@@H](C2CCCCC2)O[C@H]1C(F)(F)F
inactive: at 1.2 µM -3% | at 3.7 µM 0% | at 11.0 µM 0% | at 33.0 µM 0% | at 100.0 µM 1%

[O-]c1c2cc(-[n+]3c(-c4ccccc4)cc(-c4ccccc4)cc3-c3ccccc3)cc1COCCOCCOCCOCCOC2
inactive: at 1.2 µM 3% | at 3.7 µM -6% | at 11.0 µM -6% | at 33.0 µM -7% | at 100.0 µM 35%
